High-throughput results deposited in PubChem by Broad Institute.
Most compounds without a hit are left out; they make up all but 1.2% or so of the library.
Statin myotox sup – suppressors of statin myotoxicity in C2C12 myotubes, primary screen, cell-based, single point, plate reader; C2C12 myotubes + simvastatin, ATP luminescence, 48 h; scaled: DMSO 0, geranylgeraniol control 100; rescue of ATP level, % at 7.49 µM; 330,000 tested, 0.78% active;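 active = mean ATP rescue above about 67%, or every replicate alone reaching that limit, limit read from the data, passing the limit was not always enough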;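 note: myotubes were challenged with 10 µM simvastatin during compound exposure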
NSD2 HMT inh – NSD2 histone methyltransferase inhibitors, primary screen, biochemical, AlphaScreen, single concentration, set 2. Histone-lysine N-methyltransferase NSD2 (Homo sapiens), O96028. 310,000 tested, 0.54% active. NSD2 peptide methylation, 120 min. inhibition, % at 12.5 µM; in the data active = inhibition above about 50%
Target sequence (O96028 whole entry, looked up): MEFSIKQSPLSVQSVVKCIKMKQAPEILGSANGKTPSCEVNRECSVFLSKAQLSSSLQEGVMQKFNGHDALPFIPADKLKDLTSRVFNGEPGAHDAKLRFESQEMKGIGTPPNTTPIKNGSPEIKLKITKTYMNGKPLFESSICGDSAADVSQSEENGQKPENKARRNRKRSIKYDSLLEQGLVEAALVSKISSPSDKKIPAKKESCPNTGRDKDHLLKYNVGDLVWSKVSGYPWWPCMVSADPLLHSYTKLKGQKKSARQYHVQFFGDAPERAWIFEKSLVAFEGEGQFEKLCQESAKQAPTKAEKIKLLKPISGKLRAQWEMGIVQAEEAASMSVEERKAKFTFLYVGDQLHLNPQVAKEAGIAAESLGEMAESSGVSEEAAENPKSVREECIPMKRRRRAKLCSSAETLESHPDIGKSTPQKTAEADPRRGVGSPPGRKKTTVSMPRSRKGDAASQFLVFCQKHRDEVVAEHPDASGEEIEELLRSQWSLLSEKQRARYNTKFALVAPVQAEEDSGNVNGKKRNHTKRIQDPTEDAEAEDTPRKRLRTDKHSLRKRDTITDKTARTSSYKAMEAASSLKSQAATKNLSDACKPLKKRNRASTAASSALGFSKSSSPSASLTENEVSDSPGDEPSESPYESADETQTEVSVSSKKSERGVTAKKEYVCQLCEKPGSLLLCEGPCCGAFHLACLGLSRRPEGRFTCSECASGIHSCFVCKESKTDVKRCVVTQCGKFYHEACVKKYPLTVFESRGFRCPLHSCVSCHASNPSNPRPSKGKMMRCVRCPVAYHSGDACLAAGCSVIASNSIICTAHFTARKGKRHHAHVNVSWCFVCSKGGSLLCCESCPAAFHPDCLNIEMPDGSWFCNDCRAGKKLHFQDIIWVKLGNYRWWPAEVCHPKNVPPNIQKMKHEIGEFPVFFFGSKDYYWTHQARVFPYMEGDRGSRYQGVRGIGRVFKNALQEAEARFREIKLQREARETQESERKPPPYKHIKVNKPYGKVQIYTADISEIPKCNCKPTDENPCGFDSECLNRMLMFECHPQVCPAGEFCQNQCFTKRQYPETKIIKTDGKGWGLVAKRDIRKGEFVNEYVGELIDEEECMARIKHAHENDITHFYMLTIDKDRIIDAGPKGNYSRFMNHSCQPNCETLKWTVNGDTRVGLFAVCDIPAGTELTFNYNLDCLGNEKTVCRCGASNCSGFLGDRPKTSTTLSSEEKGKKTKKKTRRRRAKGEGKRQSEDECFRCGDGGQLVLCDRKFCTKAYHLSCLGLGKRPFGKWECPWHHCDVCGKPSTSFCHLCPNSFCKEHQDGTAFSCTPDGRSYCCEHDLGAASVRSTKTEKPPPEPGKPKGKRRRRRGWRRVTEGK
PglD inh – C. jejuni PglD acetyltransferase inhibitors, primary screen, biochemical, DTNB colorimetric, single point; inhibition, % at 12.5 µM; 360,000 tested, 0.098% active; purified PglD enzyme, DTNB colorimetric CoA detection; AID 602405, 2012; UDP-N-acetylbacillosamine N-acetyltransferase PglD (Campylobacter jejuni); in the data active = inhibition above about 16%, passing the limit was not always enough
miR122 inh – miR-122 Renilla sensor signal increase in Huh7, primary screen, miR-122 inhibitor project, cell-based, single point, plate reader. Huh7 miR-122 Renilla luciferase sensor, 48 h; neutral wells = 0, positive control = 100. activation (reporter increase), % at 12.5 µM. 340,000 tested, 0.3% active;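 active = mean replicate activation score at least 90 and every replicate individually at or above 90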;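 note: higher luciferase means less miR-122 activity so hits act as miR-122 inhibitors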
Active calls of the source: *; · = no result shown; + = active, no number; [ ] = dose if it differs, or a comment.

SMILES	Statin myotox sup	NSD2 HMT inh	PglD inh	miR122 inh
COC(=O)[C@@H]1[C@@H](CO)[C@@H]2Cn3c(ccc(-c4ccccc4F)c3=O)[C@H]1N2CC1CCCC1	20.0	·	3.0	·
CCOc1ccc(C(C)=O)cc1Cc1c(O)[nH]c(=S)[nH]c1=O	4.9	0.4	11.3	-2.2
N/C(=N\N=C/c1ccc(-c2ccc(O)c(C(=O)O)c2)o1)N[N+](=O)[O-]	14.2	120.8*	3.3	·
CC(Cc1ccc(O)cc1)NCC(O)c1ccc(O)c(O)c1 (centres undefined)	10.7	126.0*	-3.5	1.2
Cc1cccc(N2C(=O)/C(=C/c3ccc(N4CCN(C)CC4)o3)C(=O)NC2=S)c1C	-9.5	50.6*	·	8.1
COC(=O)C1=C(c2ccc(OC)c(OC)c2)C[C@@H]2CC[C@H]1N2C(=O)NCCOc1ccc(OC)cc1	121.0*	·	-0.1	0.6
CCC(=O)N1[C@@H]2Cn3c(ccc(C4=CCCC4)c3=O)[C@H]1[C@@H](C(=O)OC)[C@@H]2CO	10.0	·	-2.7	-5.2[16.7 µM]
Cn1c(=O)cc(OCCCC(=O)N2CCC3(CC2)OCCO3)c2ccccc21	·	-0.8	1.0	-5.3
O=C(Cc1cccnc1)N1CCCCN2[C@H](C1)[C@H](c1ccc(C#CC3CC3)cc1)[C@@H]2CO	·	·	0.8	0.1[16.7 µM]
CN(CC1COc2ccccc2O1)c1nc(-c2cccnc2)nc2ccccc12 (centres undefined)	107.7*	-2.2	11.5	14.8
CN1CCC(N(C)c2nc(-c3ccc([N+](=O)[O-])cc3)nc3ccccc23)CC1	·	·	·	-25.1
CC12CN3CC(C)(CN(C1)C3c1cccnc1)C2=O (centres undefined)	122.8*	-0.8	3.3	2.8
CCN(CC)C(=O)c1ccc2c(c1)C1C=CCC1C(C(=O)O)N2 (centres undefined)	124.8*	·	-1.2	-5.0
CN1C(=O)NC(=O)/C(=C\c2ccc([N+](=O)[O-])o2)C1=O	9.3	+	1.7	-3.9
Cc1cc(C)c(NC2=NCCCS2)c(C)c1	81.7*	-0.3	1.3	2.9
CCCCN1C(=O)/C(=C/C=C/c2ccco2)C(=O)NC1=S	·	108.1*	-1.0	-7.5
C=COCCn1c(C)c(C(C)=O)c2cc(O)ccc21	113.4*	-3.4	-4.6	-2.7
CC/C(=N\NC(N)=O)c1c(O)[nH]c(=O)[nH]c1=O	·	-1.0	·	·
COC(=O)[C@H]1[C@H](CO)[C@H]2Cn3c(ccc(-c4cccc(OC)c4)c3=O)[C@@H]1N2CC1CC1	10.1	·	-0.7	·
CN(C)CC#Cc1ccc([C@@H]2[C@H](CO)N3CCCCN(C(=O)Cc4ccccn4)C[C@@H]23)cc1	·	·	-2.6	0.6[16.7 µM]
CCCC(=O)c1c(O)[nH]c(=O)[nH]c1=O	96.9*	1.2	-4.5	-8.2
COc1ccc(C(C)=O)cc1Cc1c(O)[nH]c(=S)[nH]c1=O	103.3*	11.0	1.1	0.3
CN1C(=O)NC(=O)/C(=C/c2ccc([N+](=O)[O-])s2)C1=O	·	37.2	5.7	-4.2
C=CCn1c(O)c(C(C)=NCCCO)c(=O)[nH]c1=O	108.4*	-3.6	9.3	-0.8
COc1ccc(C2=NCc3nnc(C)n3-c3ccc(Cl)cc32)cc1Cl	98.1*	1.6	3.7	-5.5
SMILES	Statin myotox sup	NSD2 HMT inh	PglD inh	miR122 inh
COc1ccc(C#Cc2ccc([C@@H]3[C@H]4CN(C(=O)Cc5ccccc5)CCCCN4[C@H]3CO)cc2)cc1	-1.9	·	-5.7	-1.4[16.7 µM]
C[C@]12CC[C@H]3[C@@H](CC[C@]4(O)C[C@@H](O)CC[C@]34C=O)[C@@]1(O)CC[C@@H]2C1=CC(=O)OC1	1.3	·	-5.0	1.0
CC12CCC3C(CCC4(O)CC(O)CCC34C=O)C1(O)CCC2C1=CC(=O)OC1 (centres undefined)	-6.9	-1.3	·	96.1*
Cc1cccc(N2C(=O)NC(=O)/C(=C\c3cc(C)n(-c4sc5c(c4C#N)CCCC5)c3C)C2=O)c1C	·	60.4*	·	·
O=C(Cc1ccccn1)N1CCCCN2[C@H](C1)[C@@H](c1ccc(C#Cc3ccccc3)cc1)[C@@H]2CO	·	·	-2.4	-13.3[16.7 µM]
CNCC(O)c1ccc(O)cc1 (centres undefined)	17.1	·	3.7	2.3
CC1(CCO)CC(C)(CCc2ccccc2)OO1 (centres undefined)	·	·	3.6	·
O=c1c2ccccc2nc(/C=C/c2ccc([N+](=O)[O-])o2)n1-c1ccc(O)cc1	·	-2.8	·	95.4*
O=C(O)[C@H]1[C@H](CO)[C@H]2Cn3c(ccc(C4=CCCCC4)c3=O)[C@@H]1N2C(=O)Cc1ccccn1	-36.7	·	2.9	·
N=c1n(CCO)c2ccccc2n1Cc1ccccc1	85.8*	-0.9	-4.7	-7.5
COC(=O)[C@H]1C[C@@H]1[C@H](NP(=O)(c1ccccc1)c1ccccc1)c1ccccc1	110.7*	·	0.0	3.6
CCC12CN3CC(CC)(CN(C1)C3c1cccnc1)C2=O (centres undefined)	137.3*	-7.0	0.2	-1.0
CN(c1ccc(O)cc1)c1ccc([N+](=O)[O-])c2nonc12	116.9*	52.9*	8.7	-6.4
COC(=O)[C@@H]1[C@@H](CO)[C@@H]2Cn3c(ccc(C4=CCCCC4)c3=O)[C@H]1N2Cc1cccnc1	4.8	·	2.5	0.4[16.7 µM]
O=[N+]([O-])c1ccc(N2CCCCCC2)c2nonc12	0.2	0.5	-3.7	·
CN(C)C(=O)[C@H]1[C@H](CO)[C@H]2Cn3c(cccc3=O)[C@@H]1N2CC1CC1	-4.5	·	5.9	-0.1[16.7 µM]
Cn1cc(CCC(=O)N2CCC3(CC2)OCCO3)c2ccccc21	111.7*	-2.6	-0.2	-3.5
C[C@H]1C[C@@H](C)C(=O)[C@@H]([C@H](O)CC2CC(=O)NC(=O)C2)C1	170.8*	·	-0.5	-19.6
CC1(C)C2([N+](=O)[O-])CN3CC1([N+](=O)[O-])CN(C2)C3c1cccnc1 (centres undefined)	-0.1	1.4	·	0.4
COc1ccc(/C=N/N=C(/N)N[N+](=O)[O-])c(OC)c1	·	-4.6	-1.5	0.0
O=C(O)[C@H]1[C@H](CO)[C@H]2Cn3c(ccc(-c4ccncc4)c3=O)[C@@H]1N2S(=O)(=O)c1ccccc1F	0.2	·	3.7	·
COc1ccc(S(=O)(=O)Cc2ccc(C(=O)N3CCC4(CC3)OCCO4)o2)cc1	112.5*	-3.2	3.2	1.5
COC(=O)[C@@H]1[C@@H](CO)[C@@H]2Cn3c(ccc(-c4ccccc4F)c3=O)[C@H]1N2C(C)=O	-3.6	·	0.9	-2.6[16.7 µM]
CC#CP(=O)(OC)C(O)(CF)c1ccccc1 (centres undefined)	104.8*	-2.5	6.3	-2.2
Cc1cccc(C)c1NC1=NCCCS1	3.0	·	-0.9	-5.2
COc1ccccc1C1=NCc2nnc(C)n2-c2ccc(Cl)cc21	·	-3.0	·	·
O=C(NC1(C(F)(F)F)Oc2ccccc2O1)N1CCC2(CC1)OCCO2	101.4*	2.0	19.0	2.9
